PubChem BioAssay
Results filed as inconclusive are left out. The source made the active and inactive calls.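 Rule for the calls, unless noted: active = viability at or under a set limit in both replicates, limit being median viability minus 3 SD (cut at about 48% in these data, passing the limit was not always enough); inconclusive = at or under the limit in just one replicate; inactive = at or above the limit in both replicates.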

Key:
[1] = reducers of endogenous Her2 protein level, primary screen, SKBR3 breast tumor cells, AlphaScreen, ATP viability (AID 461;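 active = Her2 level under about 52% in both replicate screens, with viability over 70% of control, limit read from the data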;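 for Her2 level: lower value means less Her2 protein in the cells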;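 for viability: percent of carrier control wells set as 100% viability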); conditions: 18-24 h, measured here: SKBR3 viability, ATP luminescence, at 10 µM
[2] = target: Receptor tyrosine-protein kinase erbB-2 (Homo sapiens) (UniProt P04626); assay: as above; conditions: 18-24 h, at 10 µM, stronger effect = lower value
Chain of Receptor tyrosine-protein kinase erbB-2 (Homo sapiens) (P04626 whole entry, looked up): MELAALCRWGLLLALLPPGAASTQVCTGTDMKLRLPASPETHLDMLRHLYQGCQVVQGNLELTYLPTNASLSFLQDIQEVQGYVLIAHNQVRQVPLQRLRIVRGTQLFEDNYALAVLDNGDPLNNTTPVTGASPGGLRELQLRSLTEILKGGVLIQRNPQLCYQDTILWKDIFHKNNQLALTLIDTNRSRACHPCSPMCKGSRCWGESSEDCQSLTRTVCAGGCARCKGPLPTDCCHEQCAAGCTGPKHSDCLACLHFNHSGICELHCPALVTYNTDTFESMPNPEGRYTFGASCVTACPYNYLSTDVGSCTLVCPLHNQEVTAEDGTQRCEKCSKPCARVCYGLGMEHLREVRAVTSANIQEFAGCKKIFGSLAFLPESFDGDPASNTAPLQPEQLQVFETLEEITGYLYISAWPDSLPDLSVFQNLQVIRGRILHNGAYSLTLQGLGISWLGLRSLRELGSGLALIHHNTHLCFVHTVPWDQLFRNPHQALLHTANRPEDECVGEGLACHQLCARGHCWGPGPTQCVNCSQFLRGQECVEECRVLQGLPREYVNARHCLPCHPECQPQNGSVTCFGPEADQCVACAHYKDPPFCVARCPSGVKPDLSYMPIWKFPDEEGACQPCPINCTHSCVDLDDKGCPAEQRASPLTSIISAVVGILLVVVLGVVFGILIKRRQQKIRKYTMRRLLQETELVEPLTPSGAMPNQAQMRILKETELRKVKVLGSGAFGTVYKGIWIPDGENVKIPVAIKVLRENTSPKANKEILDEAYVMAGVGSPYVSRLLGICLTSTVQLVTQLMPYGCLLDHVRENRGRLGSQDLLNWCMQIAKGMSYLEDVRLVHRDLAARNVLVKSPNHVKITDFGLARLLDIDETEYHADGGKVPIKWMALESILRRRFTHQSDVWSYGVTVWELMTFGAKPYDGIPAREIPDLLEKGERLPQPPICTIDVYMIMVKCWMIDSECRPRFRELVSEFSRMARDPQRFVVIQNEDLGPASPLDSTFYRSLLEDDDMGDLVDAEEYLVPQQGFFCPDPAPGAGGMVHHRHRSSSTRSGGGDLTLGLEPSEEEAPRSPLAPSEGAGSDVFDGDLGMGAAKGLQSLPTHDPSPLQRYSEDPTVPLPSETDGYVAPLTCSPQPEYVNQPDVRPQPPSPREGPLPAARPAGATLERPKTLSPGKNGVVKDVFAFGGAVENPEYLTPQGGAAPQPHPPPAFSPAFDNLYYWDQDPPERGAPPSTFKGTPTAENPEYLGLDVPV

[3] = SK-BR-3 cell growth inhibitors, pilot screen, 24 h, human (AID 572;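 active = viability at or below 10% of carrier control in both of two separate runs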;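 note: compound exposure lasted between 18 and 24 h rather than exactly 24 h; 100% = carrier-treated control wells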); conditions: SK-BR-3 viability, CellTiter-Glo luminescence, at 10 µM, stronger effect = lower value
[4] = HUVEC growth inhibition – cell-based, human, primary screen (AID 575;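 active = viability at or below 30% in both replicate assays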;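 note: 100% = median of untreated cell wells with 0.1% DMSO on each plate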); conditions: HUVEC proliferation, CellTiter-Glo luminescence, 72 h; at 10 µM; stronger effect = lower value
[5] = growth inhibitors of H69AR lung tumor, primary screen, human, duplicate replicates (AID 580); conditions: H69AR lung tumor cells viability, ATP luminescence, 72 h; at 10 µM; stronger effect = lower value;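 note: 100% = mean luminescence of untreated wells and 0% = no signal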
[6] = reversal of MRP1-mediated doxorubicin resistance, pilot screen, H69AR cells, doxorubicin co-treatment (AID 601;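 active = viability loss from added drug above about 55%, and viability with drug at most 40%, in both replicates, limit read from the data, passing the limit was not always enough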); conditions: CellTiter-Glo, 72 h, at 10 µM; for differential viability (reversal): stronger effect = higher value
[7] = 384-well plate pilot, post-Golgi transport modulator project, inhibition of yeast transport mutant growth (AID 636; in the data active = inhibition above about 31%); conditions: absorbance 615 nm, about 18 h, stronger effect = higher value
[8] = growth suppression of yeast trafficking mutant, preliminary HTS, modulators of trafficking downstream of Golgi apparatus project, 1536-format plate, OD 615 nm (AID 637; in the data active = inhibition above about 30%); conditions: yeast transport mutant growth, absorbance 615 nm, 18 h; stronger effect = higher value
[9] = OD615 S. cerevisiae growth inhibition, permissive medium, pilot counter-assay, permissive growth control for S. cerevisiae lifespan shortening project (AID 705;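 active = growth inhibition above 25% in both replicates, a cutoff set 3 SD above the mean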); conditions: OD615, 24 h, at 10 µM, stronger effect = higher value
[10] = Restrictive medium S. cerevisiae growth inhibition, OD615, pilot screen of yeast lifespan reduction project, restrictive growth control (AID 706;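 active = growth inhibition above a set limit, 3 SD over mean compound inhibition, in both replicates, cut at about 43% in these data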;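 note: modified DeaD lifespan yeast strain shifted to restrictive glucose medium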); conditions: OD615, 48 h, at 10 µM, stronger effect = higher value
[11] = viability gain of MRP-1-high H69AR cells under doxorubicin, pilot screen, MRP-1 activator project, CellTiter-Glo, duplicate (AID 807;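 active = viability increase at or above a cutoff of the median across tested compounds plus 3 SD, cut at about 8.5% in these data, passing the limit was not always enough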;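 note: compound pretreatment 18-22 h then 72 h combined with doxorubicin; 0% = doxorubicin alone and 100% = vehicle without doxorubicin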); conditions: H69AR viability with doxorubicin, CellTiter-Glo luminescence; at 10 µM; stronger effect = higher value
[12] = growth suppression of beta-catenin knockout HCT116, pilot screen, human colon tumor cells (AID 823;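 active = cell viability at or below a set limit in both duplicate runs, the limit being the all-compound median minus 4 SD, cut at about 23% in these data, passing the limit was not always enough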;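 note: 0% = wells killed by 20 µM Hyamine and 100% = untreated DMSO cell wells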); conditions: CellTiter-Glo, 60 h, at 10 µM, stronger effect = lower value
[13] = growth suppression of PTEN-deleted HCT116, pilot screen, cell-based, HCT116 clonal line, CellTiter-Glo (AID 824;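 active = viability at or below 27.92% in each of two runs, the all-compound median minus 4 SD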;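 note: 0% = 20 µM Hyamine control and 100% = vehicle cell control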); conditions: 60 h, at 10 µM, stronger effect = lower value
[14] = inhibitors of the yeast RAM network, pilot screen, dse1pr::URA3 reporter, 5-FOA selection (AID 869;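 active = inhibition over a set limit, the all-compound mean plus 3 SD, in both replicate runs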;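 note: 0% = DMSO wells with no growth and 100% = 10 µM 1-NA-PP1 with full growth; RAM network block rescues cells from 5-FOA so hits raise OD615 growth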); conditions: S. cerevisiae dse1pr::URA3 5-FOA growth, OD615, 2 d; at 10 µM; stronger effect = higher value; strain carries analog-sensitive mutant Cbk1 kinase
[15] = RAM signaling pathway blockade in yeast – S. cerevisiae, Pdr1DBD-CYC8 efflux-inhibited sensitized strain, primary screen (AID 1298;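 active = RAM network inhibition above 8.4% in each of two replicates, 3 SD over the compound average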;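 note: 0% = DMSO untreated cells without growth and 100% = 10 µM 1-NA-PP1 full growth; higher means more yeast growth rescued from 5-FOA killing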); conditions: S. cerevisiae cbk1-as DSE1-URA3 strain, 5-FOA growth OD615, 2 d; at 50 µM; stronger effect = higher value
[16] = H69AR cells + 2 uM doxorubicin, measured here: viability with 2 uM doxorubicin, stronger effect = lower value
[17] = H69AR cells, compound alone cytotoxicity

Row | Compound | viability [1] | Her2 level [2] | viability [3] | viability [4] | viability [5] | differential viability (reversal) ([6]; H69AR cells + 2 uM doxorubicin) | viability [6, 16] | viability [6, 17] | inhibition [7] | inhibition [8] | growth inhibition [9] | growth inhibition [10] | viability increase [11] | viability [12] | viability [13] | inhibition [14] | RAM network inhibition [15]
1 | CCOC(=O)CN1C(=O)C(=O)c2cccc(C)c21 | 80% | 101% (inactive) | 80% (inactive) | 86.5% (inactive) | 76% (inactive) | -0.56% (inactive) | 76.6% | 76% | -1.54% (inactive) | -0.5% (inactive) | 0.235% (inactive) | -4.38% (inactive) | -4.97% (inactive) | 88.4% (inactive) | 92.4% (inactive) | 1.77% (inactive) | 1.05% (inactive)
2 | CCOc1ccc(N(CC(=O)NC2CCCCC2)S(=O)(=O)c2c(C)noc2C)cc1 | 79.5% | 86.5% (inactive) | 79.5% (inactive) | 87.3% (inactive) | 74.3% (inactive) | -11.3% (inactive) | 85.6% | 74.3% | -2.31% (inactive) | -12.8% (inactive) | -6.46% (inactive) | 0.415% (inactive) | -1.54% (inactive) | 95.5% (inactive) | 89% (inactive) | 3.15% (inactive) | 1.06% (inactive)
3 | CC1CN(c2c3c(nc4ncnn24)CCCC3)CC(C)O1 (stereo not given) | 89.5% | 88% (inactive) | 89.5% (inactive) | 102% (inactive) | 90.7% (inactive) | 4.54% (inactive) | 86.2% | 90.7% | -4.87% (inactive) | 2% (inactive) | 3.17% (inactive) | -4.12% (inactive) | -1.41% (inactive) | 88.9% (inactive) | 90.8% (inactive) | 1.57% (inactive) | -1.85% (inactive)
4 | Cc1nnc(N2C(=O)C(O)=C(C(=O)c3ccco3)C2c2ccc(F)cc2)s1 (stereo not given) | 99% | 98.5% (inactive) | 99% (inactive) | 120% (inactive) | 99.6% (inactive) | 8.77% (inactive) | 90.9% | 99.6% | -3.46% (inactive) | 1.67% (inactive) | -13.9% (inactive) | -28.6% (inactive) | -1.63% (inactive) | 106% (inactive) | 101% (inactive) | 0.21% (inactive) | 0.57% (inactive)
5 | COc1cccc(-c2nc3n(n2)C(c2cccs2)C(C(=O)Nc2cccnc2)=C(C)N3)c1 (stereo not given) | 78% | 79% (inactive) | 78% (inactive) | 83.2% (inactive) | 101% (inactive) | -5.46% (inactive) | 107% | 101% | -2.93% (inactive) | -0.67% (inactive) | -13.1% (inactive) | -6.04% (inactive) | -2.26% (inactive) | 87.2% (inactive) | 93% (inactive) | -0.145% (inactive) | 5.84% (inactive)
6 | C=CCNC(=O)CSc1nc2sc(C)c(C)c2c(=O)[nH]1 | 96.5% | 95.5% (inactive) | 96.5% (inactive) | 90.1% (inactive) | 78.2% (inactive) | -7.53% (inactive) | 85.7% | 78.2% | -3.33% (inactive) | 1% (inactive) | -10.2% (inactive) | -4.47% (inactive) | -1.02% (inactive) | 110% (inactive) | 97.1% (inactive) | 3.06% (inactive) | 5.1% (inactive)
7 | CC(C)c1ncc(C(O)c2cccc3ccccc23)n1C (stereo not given) | 97.5% | 129% (inactive) | 97.5% (inactive) | 113% (inactive) | 87.5% (inactive) | 4.07% (inactive) | 83.5% | 87.5% | -4.68% (inactive) | -5.5% (inactive) | -21.2% (inactive) | -7.64% (inactive) | -0.83% (inactive) | 81.6% (inactive) | 79.1% (inactive) | 1.15% (inactive) | 0.82% (inactive)
8 | CC(C)C(=O)Nc1ccc(-c2nc3cccnc3o2)cc1 | 93.5% | 82% (inactive) | 93.5% (inactive) | 128% (inactive) | 95.2% (inactive) | -4.14% (inactive) | 99.4% | 95.2% | 1.03% (inactive) | -5.33% (inactive) | -11.7% (inactive) | -2.21% (inactive) | 1.32% (inactive) | 101% (inactive) | 104% (inactive) | 2.22% (inactive) | 1.35% (inactive)
9 | Cn1c(C(=O)NCCCN2CCCCCC2)cc2c(=O)n(C)c3ccccc3c21 | 80% | 92.5% (inactive) | 80% (inactive) | 91.2% (inactive) | 87.2% (inactive) | 12% (inactive) | 75.1% | 87.2% | 4.36% (inactive) | -3% (inactive) | -1.14% (inactive) | 6.89% (inactive) | -4.55% (inactive) | 76.1% (inactive) | 78.7% (inactive) | 1.04% (inactive) | 0% (inactive)
10 | CC1Cc2ccccc2N1C(=O)C12CCC(C)(C(=O)C1)C2(C)C (stereo not given) | 136% | 123% (inactive) | 136% (inactive) | 92.6% (inactive) | 82.1% (inactive) | 7.82% (inactive) | 74.3% | 82.1% | -5.47% (inactive) | -4.84% (inactive) | -23.2% (inactive) | -14.9% (inactive) | -0.66% (inactive) | 85% (inactive) | 89.9% (inactive) | 0.8% (inactive) | 6.06% (inactive)
11 | Cc1ccccc1OCc1nnc2n1CC(C)S2 (stereo not given) | 99% | 95% (inactive) | 99% (inactive) | 88.6% (inactive) | 92.3% (inactive) | 1.37% (inactive) | 90.9% | 92.3% | -4.27% (inactive) | -2% (inactive) | 3.34% (inactive) | 16.6% (inactive) | 0.12% (inactive) | 97.8% (inactive) | 95.3% (inactive) | 0.795% (inactive) | -0.06% (inactive)
12 | Cc1ccnc(NC(=O)C2CCC(CNc3c(N4CCCC4)c(=O)c3=O)CC2)c1 (stereo not given) | 93% | 93.5% (inactive) | 93% (inactive) | 92.2% (inactive) | 90.2% (inactive) | 1.23% (inactive) | 89% | 90.2% | -0.64% (inactive) | -3.83% (inactive) | -3.06% (inactive) | 4.16% (inactive) | -1.61% (inactive) | 72.4% (inactive) | 71.6% (inactive) | 0.595% (inactive) | -0.21% (inactive)
13 | Cc1nc2c(-c3ccc(F)cc3)c(C)nn2c(C)c1CCC(=O)NC(C)CCc1ccco1 (stereo not given) | 102% | 59% (inactive) | 102% (inactive) | 63.1% (inactive) | 91.2% (inactive) | 10.4% (inactive) | 80.9% | 91.2% | -0.64% (inactive) | 7.83% (inactive) | 2.17% (inactive) | -4.76% (inactive) | -1.56% (inactive) | 75% (inactive) | 82.3% (inactive) | 0.865% (inactive) | 1.03% (inactive)
14 | CC(=O)c1ccc(OCC(O)CN2CCN(CCO)CC2)cc1 (stereo not given) | 116% | 112% (inactive) | 116% (inactive) | 99.2% (inactive) | 96.3% (inactive) | -3.92% (inactive) | 100% | 96.3% | -5.73% (inactive) | 2.33% (inactive) | -1.98% (inactive) | 4.8% (inactive) | 1.18% (inactive) | 99% (inactive) | 101% (inactive) | 1.13% (inactive) | 1.57% (inactive)
15 | Cc1ccc(C(=O)NC(Cc2c[nH]c3ccccc23)C(=O)O)o1 (stereo not given) | 95.5% | 130% (inactive) | 95.5% (inactive) | 87.3% (inactive) | 88.9% (inactive) | 1.82% (inactive) | 87.1% | 88.9% | 1.95% (inactive) | -5% (inactive) | 1.54% (inactive) | -2.65% (inactive) | -3.09% (inactive) | 96.2% (inactive) | 96.4% (inactive) | 1.82% (inactive) | 6.26% (inactive)
16 | O=C(CC1Oc2ccc(Cl)cc2NC1=O)NC1CCCCCC1 (stereo not given) | 92.5% | 87.5% (inactive) | 92.5% (inactive) | 78.1% (inactive) | 88% (inactive) | -3.67% (inactive) | 91.6% | 88% | -1.47% (inactive) | 2.13% (inactive) | -4.77% (inactive) | -8.75% (inactive) | -1.05% (inactive) | 102% (inactive) | 102% (inactive) | 3.56% (inactive) | 4.95% (inactive)
17 | CCOC(=O)N1CCC(c2cc(=O)n3[nH]c(C)c(-c4ccc(F)cc4)c3n2)CC1 | 67% | 80.5% (inactive) | 67% (inactive) | 7% (active) | 21.3% (active) | -44.2% (inactive) | 65.5% | 21.3% | 0.38% (inactive) | -0.33% (inactive) | 2.81% (inactive) | 9.87% (inactive) | 0.52% (inactive) | 15.8% (active) | 19.7% (active) | 0.04% (inactive) | 0.41% (inactive)
18 | CN1CCN(Cc2nc3c(c(=O)n(C)c(=O)n3C)n2Cc2ccccc2Cl)CC1 | 80.5% | 97.5% (inactive) | 80.5% (inactive) | 86.5% (inactive) | 86.9% (inactive) | 7.12% (inactive) | 79.8% | 86.9% | -5.07% (inactive) | -2.17% (inactive) | -5.17% (inactive) | -14.4% (inactive) | -2.56% (inactive) | 91.8% (inactive) | 91.3% (inactive) | 1.5% (inactive) | 4.45% (inactive)
19 | CCOC(=O)/C=C1\CC(=O)Nc2nonc2N1 | 112% | 92.5% (inactive) | 112% (inactive) | 109% (inactive) | 105% (inactive) | 9.69% (inactive) | 95.7% | 105% | -1.73% (inactive) | 0.97% (inactive) | 0.64% (inactive) | 9.22% (inactive) | -2.08% (inactive) | 97.5% (inactive) | 95.3% (inactive) | 0.615% (inactive) | 1.93% (inactive)
20 | CC(=O)N1CCc2c(sc(NC(=O)c3ccc(S(=O)(=O)N(C)C)cc3)c2C#N)C1 | 83.5% | 105% (inactive) | 83.5% (inactive) | 73.3% (inactive) | 87.5% (inactive) | 5.97% (inactive) | 81.5% | 87.5% | -2.27% (inactive) | -5.41% (inactive) | -4.59% (inactive) | 4.39% (inactive) | -3.73% (inactive) | 104% (inactive) | 94.3% (inactive) | 0.115% (inactive) | 1.67% (inactive)
